Measurements: PubChem BioAssay (NCI)
This is part of a sample that, as a whole, favours compounds with a hit. Of some 79,000 tested, about 15% had one in any assay. Rule as the data show it: active = growth inhibition above about 70%; inactive = the rest.

Tests used:
[1] = NCI Yeast Anticancer Drug Screen. Data for the rad50 strain (AID 155);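 also: 0% = growth of vehicle-only cultures of the same strain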; conditions: S. cerevisiae rad50 strain growth inhibition; at 50.0 µM; active compounds read high
In short: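 Growth of the mutant yeast was measured after compound exposure and referenced to vehicle-treated cultures.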

[2] = NCI Yeast Anticancer Drug Screen. Data for the mec2-1 strain (AID 157); conditions: S. cerevisiae mec2-1 strain, at 50.0 µM, active compounds read high
In short: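 Using mec2-1 yeast: add compound, measure growth, express inhibition versus vehicle-treated cultures.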

[3] = NCI Yeast Anticancer Drug Screen. Data for the sgs1 mgt1 strain (AID 161);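 also: 0% = growth of cultures given vehicle only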; conditions: S. cerevisiae sgs1 mgt1 strain, at 50.0 µM, active compounds read high
In short: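 Yeast cells carrying a defined DNA-repair defect were exposed to test compounds. Growth inhibition was measured relative to vehicle-treated controls.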

[4] = NCI Yeast Anticancer Drug Screen. Data for the cln2 rad14 strain (AID 165);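 also: 0% = growth equal to vehicle treated cultures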; conditions: S. cerevisiae cln2 rad14 strain, at 50.0 µM, active compounds read high
In short: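 Yeast strain cln2 rad14, bearing defects in cell cycle control and DNA repair, serves as the test system; values reflect growth inhibition compared with vehicle.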

[5] = NCI Yeast Anticancer Drug Screen. Data for the bub3 strain (AID 167); conditions: S. cerevisiae bub3 mutant strain, at 50.0 µM, active compounds read high
In short: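 Whole-cell yeast assay. The mutant strain was incubated with compounds, and growth inhibition was determined by comparison with vehicle-treated cells.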

[6] = NCI Yeast Anticancer Drug Screen. Data for the mlh1 rad18 strain (AID 175); conditions: S. cerevisiae mlh1 rad18 strain growth inhibition; at 50.0 µM; active compounds read high
In short: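 Steps: expose repair-defective yeast to compound; measure growth; express inhibition against vehicle-treated controls.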

Measured: growth inhibition

S=CN1CCCCC1
inactive: [1] -25.1% | [2] -16.2% | [3] -7.8% | [4] -2.4% | [5] -23.8% | [6] -8.75%

S=C=Nc1ccc2ccccc2c1
inactive: [1] 15.3% | [2] -12.4% | [3] -5.9% | [4] 10.6% | [5] 2.35% | [6] 21.1%

COc1ccc(C2CCCCC2=O)cc1 (stereo not drawn)
inactive: [1] -17.2% | [2] -48.9% | [3] -11.8% | [4] 5.3% | [5] -34.2% | [6] -11.8%

Cc1nc(O)cc(=O)[nH]1
inactive: [1] 17.7% | [2] -6.9% | [3] -14.2% | [4] -6.95% | [5] -15.3% | [6] 10.1%

Oc1cccc(CNC2CCCCC2)c1
inactive: [1] 3.5% | [2] 0.25% | [3] -0.6% | [4] 10.2% | [5] -22.4% | [6] 9.15%

Cn1c(=O)[nH]c2ccccc2c1=O
inactive: [1] -1% | [2] 4.5% | [3] -2.1% | [4] 0.7% | [5] 6.85% | [6] 5.05%

C=C1C(=O)C2CCC1C2 (stereo not drawn)
inactive: [1] 32.4% | [2] -24.6% | [3] 23.8% | [4] -3.2% | [5] 7.8% | [6] 8.25%

CC(=O)Oc1c(Cl)cccc1-c1ccccc1
inactive: [1] 35.3% | [2] 10.9% | [3] 28.1% | [4] 5.4% | [5] 7.5% | [6] 13.4%

Cc1cc2c3ccc(C)[n+](C)c3ccc2n1C
inactive: [1] -4.3% | [2] 5.9% | [3] 10.6% | [4] -66.6% | [5] 7.65% | [6] -5.25%

O=C(N/N=C\c1ccc(Cl)cc1Cl)c1ccncc1
inactive: [1] 1% | [2] 6.85% | [3] 5.15% | [4] 19.2% | [5] -7% | [6] 3.5%

CCOS(=O)(=O)c1ccc([N+](=O)[O-])cc1
inactive: [1] 7.35% | [2] 5.95% | [3] 4.5% | [4] 5.15% | [5] 5.2% | [6] 5.8%

COc1nc2ccccc2s1
inactive: [1] 18.6% | [2] -15.2% | [3] 13.1% | [4] 10.9% | [5] 1.5% | [6] 22.4%

O=C(O)c1c[nH]c2ccccc2c1=O
inactive: [1] 4.95% | [2] -8.15% | [3] 5.7% | [4] -21.5% | [5] 1.65% | [6] 1.65%

Cc1ccnc(Nc2nc3ccccc3[nH]2)n1
inactive: [1] 7.1% | [2] -10.9% | [3] 4.5% | [4] 14.1% | [5] 8.6% | [6] 8.85%

CSc1cnc2ccccc2n1
inactive: [1] 5.55% | [2] -5.95% | [3] -10.6% | [4] 13.1% | [5] -0.85% | [6] -3.9%

COc1cccc(C(=O)O)c1OC
inactive: [1] 11.2% | [2] 14.4% | [3] 6.55% | [4] 3.75% | [5] -5.35% | [6] 0%

Nc1cc(N)ncn1
inactive: [1] -1.3% | [2] -18.9% | [3] 3.6% | [4] 22.5% | [5] -10.1% | [6] 26.7%

CC(=O)NNC(=S)/N=C\C(C(=O)c1ccccc1)=C(/O)c1ccccc1
inactive: [1] -41.4% | [2] -28.8% | [3] -14.4% | [4] 2% | [5] -15.4% | [6] -19.2%

Cc1cccnc1NC1OC(=O)c2ccccc21 (stereo not drawn)
inactive: [1] -22.1% | [2] -4.4% | [3] -16.6% | [4] 2.05% | [5] -9.25% | [6] -9.65%

CNc1ccccc1C(=O)N/N=C/C=C/c1ccccc1
inactive: [1] 31.6% | [2] 0.35% | [3] 31.1% | [4] 2.65% | [5] 5.3% | [6] 14.5%

COc1c(CNC(=O)CCl)cc2[nH]c(C)cc2c1CNC(=O)CCl
inactive: [1] 4.9% | [2] 4.95% | [3] 17.3% | [4] 2.2% | [5] 9.7% | [6] -25.9%

O=[N+]([O-])c1c(O)c(CNCCCO)cc(CNCCCO)c1O
inactive: [1] 13.5% | [2] 29.8% | [3] 18.9% | [4] 19.6% | [5] 25.9% | [6] 43.1%

O=C1C=Cc2ccccc2/C1=C/c1[nH]c(=O)[nH]c1O
inactive: [1] -21.1% | [2] -1.35% | [3] -9.7% | [4] 3.2% | [5] -3% | [6] -5.3%

O=C(c1ccccc1)c1ccc(-c2ccc(O)cc2)cc1
inactive: [1] 37.7% | [2] 23.5% | [3] 24.9% | [4] -44.3% | [5] 57.1% | [6] -8%

C=CCC(O)C=C (stereo not drawn)
inactive: [1] 10.3% | [2] -14.9% | [3] 5.4% | [4] -0.8% | [5] -5.35% | [6] 12.4%

N#Cc1ccc(OC(=O)Nc2c(Cl)cc(Cl)cc2Cl)cc1
inactive: [1] -10.2% | [2] -14.7% | [3] 15.4% | [4] 23.2% | [5] 30.4% | [6] 9.95%

O=C(NCCc1ccccc1)/C(=C\c1ccc(Cl)cc1Cl)NC(=O)c1ccccc1
inactive: [1] 1.65% | [2] -6.15% | [3] 1.85% | [4] -5.95% | [5] 4.35% | [6] 13.9%

CCN(CC)CCOC(=O)Nc1c(C(C)C)cccc1C(C)C
inactive: [1] -2.7% | [2] -24.3% | [3] 14.3% | [4] 15.4% | [5] 13% | [6] 2.15%

CCNc1ccc2ccccc2c1N=Nc1ccc(N=Nc2ccccc2)cc1
inactive: [1] -12.4% | [2] -30% | [3] 11.5% | [4] 9.75% | [5] -12.7% | [6] -8.55%

C=C(OC(C)=O)c1ccccc1
inactive: [1] 6.45% | [2] -12.4% | [3] 5.8% | [4] -7.25% | [5] 28.3% | [6] 0.05%

CC(C)(C)[Si](C)(C)OCC1OC(n2cnc3c(N)ncnc32)CC1OS(C)(=O)=O (stereo not drawn)
inactive: [1] -17% | [2] -21.6% | [3] 0.75% | [4] -3.15% | [5] 5.3% | [6] 0.5%

Nc1ccc(F)cc1F
inactive: [1] 6% | [2] -2.25% | [3] -3.7% | [4] -27.1% | [5] 18.1% | [6] 7.35%

CCCC1OC(c2ccco2)OCC1CC (stereo not drawn)
inactive: [1] 30.8% | [2] -2.15% | [3] 18.6% | [4] -27.8% | [5] -0.05% | [6] 27.1%
